{
  "source": "PubChem BioAssay (NCATS)",
  "note": "Inconclusive results are not listed. Values without a mark were called inactive. Activity calls are given as the source filed them. Calls follow the shape of the dose curve; as a rule, active = well fitted inhibition curve with a large enough effect; inconclusive = small, poorly fitted or top-dose-only effect; inactive = flat fitted curve, though single readings scatter. Potency is read from the fitted curve at half-maximal effect.",
  "data": [
    {"system": "CP211", "experiment": "qHTS profiling for inhibitors of Plasmodium falciparum proliferation (AID 504749); also: nearly all actives have a fitted effect of over 60% in size;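 as to activity, negative = inhibition: 0% = DMSO vehicle and full inhibition = artemisinin control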", "details": "P. falciparum in erythrocytes, SYBR Green DNA, 72 h; series mostly up to 28.7 µM; activity, negative = inhibition: at the top concentration", "outline": "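P. falciparum-infected erythrocytes (0.3% parasitemia, 2.5% hematocrit final) were exposed to compounds for 72 h at 37 C in 5% CO2, then lysed with SYBR Green buffer overnight at room temperature; parasite DNA fluorescence was normalized to artemisinin and DMSO controls.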", "values": [
      {"smiles": "CCCCCCCCCCCCCCCC(=O)OC[C@H](O)[C@H]1OC[C@@H](O)[C@@H]1O", "activity, negative = inhibition": "1.37%"},
      {"smiles": "CCCCC(=O)OCC(=O)[C@]1(O)Cc2c(O)c3c(c(O)c2[C@H](OC2CC(NC(=O)C(F)(F)F)C(O)C(C)O2)C1)C(=O)c1c(OC)cccc1C3=O", "note": "(stereo not given in full)", "Potency": "1690 nM (active)"},
      {"smiles": "C[C@H]1OC(OC2C(O)[C@@H](O)C(OC3C(O)[C@@H](O)C(O)O[C@@H]3CO)O[C@@H]2CO)[C@H](O)C(O)C1N[C@H]1C=C(CO)[C@@H](O)[C@H](O)C1O", "note": "(stereo not given in full)", "activity, negative = inhibition": "0.613%"},
      {"smiles": "CCN(CC)CC(=O)Nc1c(C)cc(C)cc1C", "activity, negative = inhibition": "3.03%"},
      {"smiles": "CC(=O)N[C@H]1[C@H](O[C@@H]2c3ccc(c(Cl)c3)Oc3cc4cc(c3O[C@@H]3O[C@H](CO)[C@@H](O)[C@H](O)C3C)Oc3ccc(cc3Cl)C[C@H]3NC(=O)[C@@H](N)c5ccc(O)c(c5)Oc5cc(O)cc(c5)[C@H](NC3=O)C(=O)N[C@H]4C(=O)N[C@H]3C(=O)N[C@@H]2C(=O)N[C@@H](C(=O)O)c2cc(O)cc(O[C@H]4O[C@H](CO)[C@@H](O)C(O)[C@@H]4O)c2-c2cc3ccc2O)O[C@H](CO)[C@@H](O)[C@@H]1O", "note": "(stereo not given in full)", "activity, negative = inhibition": "1.44% [at 12.8 µM]"},
      {"smiles": "NC(=O)c1ncn(C2OC(CO)C(O)C2O)c1N", "note": "(stereo not given)", "activity, negative = inhibition": "0.0646%"},
      {"smiles": "C[C@H]1[C@@H](OC(=O)CCC(=O)O)OC2OC3(C)CC[C@H]4[C@H](C)CC[C@@H]1[C@@]24OO3", "note": "(stereo not given in full)", "Potency": "4.8 nM (active)"},
      {"smiles": "CC1(Cn2ccnn2)[C@H](C(=O)O)N2C(=O)C[C@H]2S1(=O)=O", "note": "(stereo not given in full)", "activity, negative = inhibition": "-3.29%"},
      {"smiles": "CN(C)CC/C=C1\\c2ccccc2COc2ccc(CC(=O)O)cc21", "activity, negative = inhibition": "-9.83%"},
      {"smiles": "CCCC(=O)O[C@]1(C(=O)COC(C)=O)CC[C@H]2C3C[C@H](F)C4=CC(=O)C=CC4(C)[C@@]3(F)[C@@H](O)CC21C", "note": "(stereo not given in full)", "activity, negative = inhibition": "0.19%"},
      {"smiles": "OCCN1CC(O)C(O)C(O)C1CO", "note": "(stereo not given)", "activity, negative = inhibition": "1.68%"},
      {"smiles": "COc1cc2c(cc1O)CCN[C@@]21CS[C@H]2c3c(OC(C)=O)c(C)c4c(c3C(COC1=O)N1C2C2c3c(cc(C)c(OC)c3O)CC([C@@H]1O)N2C)OCO4", "note": "(stereo not given in full)", "Potency": "0.5 nM (active)"},
      {"smiles": "CC(CCC(=O)O)C1CCC2C3C(=O)C[C@@H]4CC(=O)CC[C@@]4(C)C3CC(=O)[C@]12C", "note": "(stereo not given in full)", "activity, negative = inhibition": "-14.1%"},
      {"smiles": "C[n+]1c2cc(N)ccc2cc2ccc(N)cc21", "Potency": "953 nM (active)"},
      {"smiles": "O=C(OC[C@@H]1O[C@@](O)(COC(=O)c2cccnc2)[C@H](OC(=O)c2cccnc2)[C@H]1OC(=O)c1cccnc1)c1cccnc1", "activity, negative = inhibition": "-3.5%"},
      {"smiles": "O=[N+]([O-])O[C@H]1CO[C@H]2[C@@H]1OC[C@H]2O", "activity, negative = inhibition": "-0.52%"},
      {"smiles": "COc1cccc(OC)c1C(=O)NC1C(=O)N2C1SC(C)(C)C2C(=O)O", "note": "(stereo not given)", "activity, negative = inhibition": "3.74%"},
      {"smiles": "NC[C@@H]1O[C@H](OC2[C@@H](CO)O[C@@H](OC3[C@H](O)[C@H](N)C[C@H](N)[C@H]3OC3O[C@H](CO)[C@@H](O)[C@H](O)[C@@H]3N)[C@H]2O)C(N)[C@H](O)[C@@H]1O", "note": "(stereo not given in full)", "activity, negative = inhibition": "-5.33%"},
      {"smiles": "Cc1ccc(S(=O)(=O)NC(=O)NC(C)Cc2ccccc2)cc1", "note": "(stereo not given)", "activity, negative = inhibition": "-5.72%"},
      {"smiles": "OCCOC[C@H]1O[C@H](OCCO)[C@H](OCCO)[C@@H](OCCO)[C@@H]1OCCO", "note": "(tested in a mixture with another compound)", "activity, negative = inhibition": "-0.3%"},
      {"smiles": "C[S+](C)CC[C@H](N)C(=O)O", "activity, negative = inhibition": "0.142%"},
      {"smiles": "CC[C@@H]1/C=C(\\C)C[C@H](C)C[C@H](OC)[C@H]2O[C@@](O)(C(=O)C(=O)N3CCCC[C@H]3C(=O)O[C@H](/C(C)=C/[C@@H]3CC[C@H](Cl)[C@H](OC)C3)[C@H](C)[C@@H](O)CC1=O)[C@H](C)C[C@@H]2OC", "activity, negative = inhibition": "-5.46%"},
      {"smiles": "NC(=O)C1CC2(NC(=O)NC2=O)c2cc(F)ccc2O1", "note": "(stereo not given)", "activity, negative = inhibition": "4.15%"},
      {"smiles": "CN1[C@@H]2CC[C@@H]1CC(OC(=O)[C@H](CO)c1ccccc1)C2", "note": "(stereo not given in full)", "activity, negative = inhibition": "2.4%"},
      {"smiles": "CC[C@@]1(O)C[C@H](O[C@H]2C[C@@H](N(C)C)[C@@H](O[C@H]3C[C@@H](O)[C@@H](O[C@H]4CCC(=O)[C@@H](C)O4)[C@@H](C)O3)[C@@H](C)O2)c2c(cc3c(c2O)C(=O)c2c(O)cccc2C3=O)[C@H]1C(=O)OC", "Potency": "849 nM (active)"},
      {"smiles": "CCCCCCCCCCCC(=O)OCC(O)C1OCC(O)C1O", "note": "(stereo not given)", "activity, negative = inhibition": "9.83%"},
      {"smiles": "C/C1=C2/[N-]C(C(CC(N)=O)[C@@]2(C)CCC(=O)NCC(C)OP(=O)([O-])O[C@H]2[C@@H](O)[C@@H](n3cnc4cc(C)c(C)cc43)O[C@@H]2CO)[C@]2(C)N=C(/C(C)=C3N=C(/C=C4N=C1C(CCC(N)=O)C\\4(C)C)[C@@H](CCC(N)=O)[C@]\\3(C)CC(N)=O)[C@@H](CCC(N)=O)[C@]2(C)CC(N)=O.CC(=O)O.[Co]", "note": "(stereo not given in full)", "activity, negative = inhibition": "-6.29%"},
      {"smiles": "CC1(C)OC[C@@H]2O[C@@]3(C(=O)O)OC(C)(C)O[C@@H]3[C@@H]2O1", "activity, negative = inhibition": "-3.09%"},
      {"smiles": "Cc1ccccc1N1C(=O)c2cc(N)ccc2N/C1=C\\F", "activity, negative = inhibition": "-10.4%"},
      {"smiles": "CCC(C(=O)O)C1OC(C(C)C(O)C(C)C(=O)C(CC)C2OC3(C=CC(O)C4(CCC(C)(C5CCC(O)(CC)C(C)O5)O4)O3)C(C)CC2C)C(C)CC1C", "note": "(stereo not given)", "Potency": "67.5 nM (active)"},
      {"smiles": "O=C1C(I)=CC(=C(c2cc(I)c(O)c(I)c2)c2ccccc2C(=O)O)C=C1I", "activity, negative = inhibition": "-19.7%"},
      {"smiles": "NC(=O)NC(CCC(=O)O)C(=O)O", "note": "(stereo not given)", "activity, negative = inhibition": "-0.365%"},
      {"smiles": "COC1CC2CCC(C)[C@](O)(O2)C(=O)C(=O)N2CCCCC2C(=O)OC(C(C)CC2CCC(O)C(OC)C2)CC(=O)C(C)/C=C(/C)C(O)C(OC)C(=O)C(C)CC(C)C=CC=C/C=C\\1C", "note": "(stereo not given in full)", "Potency": "4260 nM (active)"},
      {"smiles": "CC(=O)OCC(=O)[C@@]1(O)CCC2C3C[C@H](C)C4=CC(=O)C=CC4(C)C3C(O)CC21C", "note": "(stereo not given in full)", "activity, negative = inhibition": "-8.13%"},
      {"smiles": "CN[C@H](C)CCC=C(C)C", "Potency": "953 nM (active)"},
      {"smiles": "CC1(C)C2CC[C@]1(C)[C@@H](O)C2", "activity, negative = inhibition": "0.68%"},
      {"smiles": "OCC1O[C@H](Oc2ccc(O)cc2)C(O)C(O)C1O", "note": "(stereo not given in full)", "activity, negative = inhibition": "-4.54%"},
      {"smiles": "Nc1nc(F)nc2c1ncn2[C@@H]1O[C@H](CO)[C@@H](O)[C@H]1O", "activity, negative = inhibition": "-0.629%"},
      {"smiles": "CC1OC(OC2CCC3(C)C(CCC4C3CC(O)C3(C)C(C5=CC(=O)OC5)CCC43O)C2)CC(O)C1OC1CC(O)C(OC2CC(O)C(OC3OC(CO)C(O)C(O)C3O)C(C)O2)C(C)O1", "note": "(stereo not given)", "activity, negative = inhibition": "-4.11%"},
      {"smiles": "CC1OC(OCC2OC(Oc3c(-c4ccc(OCCO)c(OCCO)c4)oc4cc(OCCO)cc(O)c4c3=O)C(O)C(O)C2O)[C@@H](O)C(O)C1O", "note": "(stereo not given in full)", "activity, negative = inhibition": "-4.29%"}
    ]}
  ]
}
